Test results taken from PubChem BioAssay AID1159580 (chemical genetic matrix, 2015).
Hit rate of the full screen: of about 5,500 compounds, about 2,000 (36%) were called active. Roughly 18% stayed inconclusive and do not appear here. Rule as the data show it: active = normalized growth mostly below about 0.91 (no sharp cut-off); inconclusive = no clear call, values can overlap the other calls; inactive = mostly above about 0.92. This is one part of the list.

Test: chemical genetic growth profiling, strain panel (AID 1159580);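 also: tested at 20 µM; growth read once vehicle control cultures reached saturation at 30 °C; 1 = growth at the plate median or of vehicle wells; lower values mean less growth of the strain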
Details: S. cerevisiae deletion strains, growth OD

Measured: normalized growth

O=C(O)c1coc2ccccc2c1=O
active: locus YCL061C, strain MRC1, active compounds read low 0.906 | locus YLR039C, strain RIC1, active compounds read low 0.665 | locus YLR262C, strain YPT6, active compounds read low 0.764 | locus YPL241C, strain CIN2, active compounds read low 0.833
inactive: locus YAL013W, strain DEP1, active compounds read low 1 | locus YBR229C, strain ROT2, active compounds read low 0.99 | locus YDL101C, strain DUN1, active compounds read low 0.973 | locus YDR150W, strain NUM1, active compounds read low 0.908 | locus YEL061C, strain CIN8, active compounds read low 1.02 | locus YGR078C, strain PAC10, active compounds read low 0.995 | locus YGR229C, strain SMI1, active compounds read low 0.999 | locus YHR030C, strain SLT2, active compounds read low 0.867 | locus YHR087W, strain rtc3, active compounds read low 0.96 | locus YJL187C, strain SWE1, active compounds read low 0.992 | locus YJR043C, strain POL32, active compounds read low 1 | locus YJR075W, strain HOC1, active compounds read low 0.897 | locus YKL190W, strain CNB1, active compounds read low 1.01 | locus YLR058C, strain SHM2 (second series), active compounds read low 0.995 | locus YLR085C, strain ARP6, active compounds read low 0.853 | locus YML094W, strain GIM5, active compounds read low 0.96 | locus YMR219W, strain ESC1, active compounds read low 0.964 | locus YMR263W, strain SAP30, active compounds read low 0.978 | locus YNL153C, strain GIM3, active compounds read low 0.982 | locus YNL298W, strain CLA4 (second series), active compounds read low 1 | locus YNL322C, strain KRE1, active compounds read low 0.994 | locus YNR030W, strain Alg12, active compounds read low 0.888 | locus YOL006C, strain TOP1, active compounds read low 0.852 | locus YPL055C, strain LGE1, active compounds read low 0.906 | locus YPR135W, strain CTF4, active compounds read low 0.892
